# Records with an inconclusive call do not appear. A call without a number means that no potency is given here. Activity calls are given as the source filed them. Calls follow the shape of the dose curve; as a rule, active = well fitted inhibition curve with a large enough effect; inconclusive = small, poorly fitted or top-dose-only effect; inactive = no such curve, though single readings can be large or run the other way.
# Tests used:
# [1] = qHTS for Inhibitors of the Aldehyde Dehydrogenase Family (ALDH1A2, ALDH1A3, ALDH2, ALDH3A1) (AID 2061307); also: nearly all actives have a fitted effect of over 50% in size; as to potency: test system not described further here; potency is read from the fitted curve at half-maximal effect
# [2] = target: Retinaldehyde dehydrogenase 3 (Homo sapiens) (UniProt P47895); assay: qHTS for Inhibitors of the Aldehyde Dehydrogenase Family (ALDH1A3) Confirmatory screens (AID 2061311); also: nearly all actives have a fitted effect of over 60% in size; also: potency is read from the fitted curve at half-maximal effect
# [3] = target: Retinal dehydrogenase 2 (Homo sapiens) (UniProt O94788); assay: qHTS for Inhibitors of the Aldehyde Dehydrogenase Family (ALDH1A2) Confirmation screens (AID 2061314); also: nearly all actives have a fitted effect of over 65% in size; also: potency is read from the fitted curve at half-maximal effect
# [4] = target: Retinaldehyde dehydrogenase 3 (Homo sapiens) (UniProt P47895); assay: qHTS for Inhibitors of the Aldehyde Dehydrogenase Family (ALDH1A3) Primary screen (AID 2061315)
# [5] = target: Aldehyde dehydrogenase 1A1 (Homo sapiens) (UniProt P00352); assay: qHTS for Inhibitors of the Aldehyde Dehydrogenase Family (ALDH1A1) Confirmatory screens (AID 2061316); also: nearly all actives have a fitted effect of over 65% in size; also: potency is read from the fitted curve at half-maximal effect
Compound,Potency [1],Potency [2],Potency [3],Potency [4],Potency [5]
Cc1nc(C(C)Nc2ncnc3ccc(-c4ccc5c(c4)OCO5)cc23)cs1 (configuration not stated),inactive,inactive,inactive,inactive,–
Cc1ccc(-c2cc(C(=O)NCc3cccc(F)c3)nn3cnnc23)cc1,8.91 µM (active),8.91 µM (active),inactive,–,–
CCOC(=O)c1c(C)n(-c2ccc(OC)cc2)c2ccc(OC(=O)COc3ccccc3)cc12,inactive,inactive,inactive,–,inactive
CC(=O)Nc1sc2c(c1-c1ccc(N3CCN(C)CC3)cc1)CCNC2,inactive,inactive,–,–,inactive
Cc1cc(NC(=O)Nc2nnc(-c3ccncc3)s2)ccc1Br,11.3 µM (active),inactive,–,inactive,12.7 µM (active)
Cc1ccc(NC(=O)CSc2nc3ccccc3nc2N2CCOCC2)cc1,25.1 µM (active),–,2.29 µM (active),–,–
CCc1ccc(-n2c(=O)c3cccnc3n2CC(=O)N(CC)c2cccc(C)c2)cc1,inactive,28.2 µM (active),–,–,11.5 µM (active)
CC(=O)C1CCC2(C)C3=C(CCC12C)C1(C)CCC(=O)C(C)(C)C1CC3 (configuration not stated),inactive,–,–,inactive,–
CC(=O)c1ccc(NC(=O)c2cc(S(=O)(=O)N3CCOCC3)ccc2C)cc1,inactive,–,inactive,–,–
CNc1sc(-c2cccc3ccccc23)nc1C#N,inactive,–,11.3 µM (active),inactive,5.04 µM (active)
O=C(NCc1ccccc1)c1csc(N2CCN(c3ccc(Cl)cc3)CC2)n1,2.82 µM (active),–,inactive,–,–
CC(=O)Nc1sc2c(c1-c1ccc(N(C)C)cc1)CCNC2,14.2 µM (active),3.57 µM (active),–,–,11.3 µM (active)
Cc1nnc2ccc(N3CCC(NC(=O)c4cccc(C(F)(F)F)c4)CC3)nn12,inactive,inactive,–,–,inactive
CN(Cc1ccc(-c2ccc(C#N)cc2)o1)c1ccc(N2CCN(C(=O)OC(C)(C)C)CC2)cc1,1.79 µM (active),11.3 µM (active),–,–,11.3 µM (active)
O=C(NCCc1nc2ccccc2n1CCCc1ccccc1)C1CCCCC1,inactive,–,inactive,inactive,–
O=C(NCc1ccc2c(c1)OCO2)c1csc(N2CCN(c3ccc(F)cc3)CC2)n1,0.708 µM (active),–,inactive,–,4.47 µM (active)

Compound,Potency [1],Potency [2],Potency [3],Potency [4],Potency [5]
CC(=O)Nc1sc2c(c1-c1ccco1)CCNC2,inactive,–,17.9 µM (active),inactive,25.2 µM (active)
O=C(Nc1cccc(Cc2ccccc2)c1)c1ccc(-c2cccc([N+](=O)[O-])c2)o1,25.2 µM (active),–,12.7 µM (active),inactive,–
O=C(Nc1cccc(Br)c1)c1cc(-c2ccc3c(c2)OCCO3)on1,inactive,–,inactive,–,inactive
O=C(NCC(=O)N1CCC(c2ccccc2)CC1)c1cccc(-c2ccc(C(F)(F)F)cc2)c1,inactive,inactive,–,–,inactive
COC(=O)c1ccnc(NCc2ccc(O)c3ncccc23)c1,11.3 µM (active),7.12 µM (active),–,–,11.3 µM (active)
O=C(CSc1nc2ncccc2o1)Nc1ccc(Cl)cc1F,inactive,10 µM (active),–,–,inactive
Cc1cccc(NC(=O)N2CC(Oc3ccc(-c4nc(C)no4)cc3)C2)c1,3.24 µM (active),–,inactive,–,inactive
Cc1ccc(NS(=O)(=O)c2cc3c(cc2-c2ccco2)NC(=O)CO3)cc1C,inactive,–,inactive,inactive,11.3 µM (active)
CCc1ccc(-c2nn3c(C)nnc3s2)cc1NC(=O)c1ccc(-c2cccc(Cl)c2)o1,25.1 µM (active),–,12.7 µM (active),inactive,5.04 µM (active)
Cc1ccc(OCCn2c(CCNC(=O)c3ccccc3N)nc3ccccc32)cc1,1.13 µM (active),–,12.7 µM (active),inactive,7.12 µM (active)
COc1ccc(C2Nc3ccc(Cl)cc3C(=O)N2Cc2ccccc2)cc1COc1ccc(NC(C)=O)cc1 (configuration not stated),3.57 µM (active),–,11.3 µM (active),inactive,22.5 µM (active)
CCOC(=O)Cn1c(=O)oc2cc(S(=O)(=O)N3CCN(c4ccc(Cl)cc4)CC3)ccc21,inactive,inactive,–,–,inactive
O=C1Cc2cc(S(=O)(=O)N3CCN(c4ccc([N+](=O)[O-])cc4)CC3)ccc2N1,inactive,–,–,inactive,–
CCc1nnc2sc(-c3ccc(C)c(NC(=O)c4ccc(-c5cccc(Cl)c5)o4)c3)nn12,12.6 µM (active),–,3.18 µM (active),–,–
CC(C)(O)c1ccccc1CC[C@H](SCC1(CC(=O)O)CC1)c1cccc(/C=C/c2ccc3ccc(Cl)cc3n2)c1,10.1 µM (active),–,inactive,inactive,22.5 µM (active)

# Source: PubChem BioAssay (NCATS)
